± gives the standard deviation of the averaged measurements.
Tests used:
[1] = tested on: (+)-isopinocamphone A-neuron OSN class; assay: net action potential response of A-neuron (blank-subtracted) (spikes/s (Hz)); higher = stronger excitation; conditions: 10 µg on filter paper; neuron: A neuron (large spike amplitude)
In short: (§1)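 Spikes were counted in AutoSpike for the large-amplitude A-neuron or the small-amplitude B-neuron, using 0.5 s windows across 1–4 sensilla. Responses were reported as spikes/s after subtraction of the pre-stimulus count and of the blank, averaged across sensilla. The recordings came from one fixed antenna of live lab-reared adult Ips typographus via tungsten electrodes under a humidified, charcoal-filtered airstream of 1.8 L/min, with each compound given as 10 μg in paraffin oil on filter paper in a pipette, pulsed for 0.5 s at 0.3 L/min.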

[2] = tested on: (+)-trans-4-thujanol A-neuron OSN class; assay: as above; conditions: 10 µg on filter paper; neuron: A neuron (large spike amplitude)
In short: as §1

[3] = tested on: (5S,7S)-trans-conophthorin A-neuron OSN class; assay: as above; conditions: 10 µg on filter paper; neuron: A neuron (large spike amplitude)
In short: as §1

[4] = tested on: myrcene A-neuron OSN class; assay: as above; conditions: 10 µg on filter paper; neuron: A neuron (large spike amplitude)
In short: as §1

[5] = tested on: p-cymene A-neuron OSN class; assay: as above; conditions: 10 µg on filter paper; neuron: A neuron (large spike amplitude)
In short: as §1

[6] = tested on: lanierone-responsive B-neuron OSN class (ItypOR36); assay: net action potential response of lanierone B-neuron (blank-subtracted) (spikes/s (Hz)); higher = stronger excitation; conditions: 10 µg on filter paper, neuron: B neuron (small spike amplitude)
In short: as §1

[7] = tested on: ipsdienol A-neuron OSN class; assay: net action potential response of A-neuron (blank-subtracted) (spikes/s (Hz)); higher = stronger excitation; conditions: 10 µg on filter paper; neuron: A neuron (large spike amplitude)
In short: as §1

[8] = co-localized A-neuron class: (4S)-cis-verbenol
[9] = co-localized A-neuron class: (5S,7S)-trans-conophthorin
[10] = co-localized A-neuron class: (+)-isopinocamphone
[11] = co-localized A-neuron class: (+)-trans-4-thujanol
[12] = co-localized A-neuron class: ipsdienol
[13] = co-localized A-neuron class: myrcene
[14] = co-localized A-neuron class: p-cymene

Compound	net action potential response [1]	net action potential response [2]	net action potential response [3]	net action potential response [4]	net action potential response [5]	net action potential response [6, 8]	net action potential response [6, 9]	net action potential response [6, 10]	net action potential response [6, 11]	net action potential response [6, 12]	net action potential response [6, 13]	net action potential response [6, 14]	net action potential response [7]
C=C1CCC2CC1C2(C)C (stereo not drawn) [(-)-β-Pinene]	8 ± 7.2	1 ± 1.1	2 ± 6	18	0.667 ± 4.6	-0.667 ± 7.6	3.33 ± 3.1	-3.33 ± 4.6	-3 ± 4.2	0 ± 6	-8	0 ± 7.2	
C=CC(=C)C[C@@H](O)CC(C)C (racemic) [(±)-Ipsenol]	-1.33 ± 5	2 ± 2.8	-1.33 ± 6.1	-2	-4	-1.33 ± 5	0 ± 5.3	0 ± 3.5	0.5 ± 1.9	-5.33 ± 2.3	-4	-8 ± 5.7	
CC(=O)OCCC(C)C [3-Methylbutyl acetate]	4.67 ± 4.2	3.33 ± 3.1	-2.67 ± 4.6	10	6.67 ± 5	-8 ± 5.3	1.33 ± 2.3	3.33 ± 3.1	0 ± 5.3	2	-6	-2 ± 3.5	0 ± 6.9
CC1=CCC2C(C1)C2(C)C (single isomer, unassigned; (+)) [(+)-3-Carene]	2 ± 5.3	7.5 ± 6.8	6.67 ± 4.6	12	50.7 ± 18	1.33 ± 13	3.33 ± 2.3	-2.67 ± 5	-2.5 ± 2.5	-1.33 ± 4.2	-2	-3.33 ± 4.2	
CC1=CCC2CC1C2(C)C (stereo not drawn) [(-)-α-Pinene]	4 ± 3.5	-0.5 ± 1.9	2.67 ± 3.1	2	5.33 ± 6.4	-6 ± 4	-1.33 ± 2.3	2 ± 2	0 ± 5.7	-1.33 ± 4.2	2	-5.33 ± 4.6	1.33 ± 2.3
c1ccc2c(c1)CCO2 [2,3-Dihydrobenzofuran]	2 ± 2	-1.5 ± 1.9	1.33 ± 3.1	-6	6.67 ± 5.8	3.33 ± 9.2	-0.667 ± 4.2	0.667 ± 11	2.5 ± 3.4	-3.33 ± 3.1	-2	6 ± 8.7	
CC[C@H]1O[C@]2(C)CCC[C@H]1O2 (racemic) [(±)-exo-Brevicomin]	-0.667 ± 4.2	2.5 ± 2.5	173 ± 40	6	0 ± 2	0 ± 2	-4 ± 2	-2	-1 ± 1.1	4 ± 12	2	-3.33 ± 2.3	-2.67 ± 5
CC12CCC(CC1)C(C)(C)O2 [1,8-Cineole]	-2.67 ± 2.3	1 ± 3.8	2.67 ± 10	8	13.3 ± 11	4 ± 9.2	-6.67 ± 6.1	0.667 ± 4.2	-1 ± 2.6	0 ± 10	-4	0 ± 5.3	
CC1=C[C@@H](O)[C@H]2C[C@@H]1C2(C)C [(-)-trans-Verbenol]	0.667 ± 10	5.5 ± 5.7	13 ± 20	6	2 ± 2	-1.33 ± 9	-3.5 ± 6	1.33 ± 2.3	-2 ± 2.8	2 ± 4	-4	-2 ± 9.2	
C=C(C)[C@@H]1CC=C(C)CC1 [(-)-Limonene]	-0.667 ± 4.2	2 ± 1.6	0 ± 2	6	26.7 ± 13	-1.33 ± 5.8	-2.67 ± 3.1	-0.667 ± 2.3	2.5 ± 5.3	1.33 ± 4.6	-8	-1.33 ± 4.2	
CC(C)[C@@]12CC[C@@](C)(O)[C@@H]1C2 [(+)-trans-4-Thujanol]	11.3 ± 16	133 ± 37	-1 ± 1.1	-4	37.3 ± 13	-3.33 ± 4.2	0 ± 5.9	0.667 ± 1.1	-6.5 ± 5.5	-0.667 ± 2.3	2	-1.33 ± 3.1	
CCCCCC=O [Hexanal]	4.67 ± 3.1	0.5 ± 4.4	2.67 ± 7.6	4	2 ± 3.5	0.667 ± 3.1	-0.667 ± 1.1	-1.33 ± 9	-3 ± 2.6	-3.33 ± 4.2	2	3.33 ± 4.6	
COc1ccc(C)cc1 [4-Methyl anisole]	7.33 ± 4.6	6.5 ± 3.4	2 ± 2	-4	44 ± 12	-1.33 ± 8.3	2 ± 3.5	2.67 ± 1.1	-2 ± 6.7	0.667 ± 10	-8	-2.67 ± 3.1	4 ± 2
CCC(C)CO (racemic) [(±)-2-Methyl-1-butanol]	0 ± 2	2.5 ± 6.8	5 ± 1.1	4	8 ± 4	0 ± 3.5	2 ± 3.3	-2 ± 2	3.5 ± 3	-1.33 ± 5	-4	-2 ± 4	
CCC1CCC2(CCCO2)O1 (racemic) [(±)-Chalcogran]	-3.33 ± 1.1	9 ± 10	175 ± 15	2	0.667 ± 3.1	-1.33 ± 5.8	-4 ± 5.3	-1.33 ± 2.3	-1.5 ± 3.4	-0.667 ± 1.1	-8	-2.67 ± 2.3	1.33 ± 2.3
Cc1ccc(C(C)C)cc1 [p-Cymene]	-0.667 ± 2.3	0.5 ± 5.3	3.5 ± 3.4	0	146 ± 65	-3.33 ± 3.1	0.5 ± 2.5	-2 ± 3.5	-1.5 ± 4.4	-1.33 ± 5	4	-3.33 ± 5.8	
C=C1[C@@H]2CC[C@@H](C2)C1(C)C (racemic) [(±)-Camphene]	-2 ± 2	1.5 ± 1	-2.67 ± 3.1	0	-3 ± 1.4	-3.33 ± 8.3	0 ± 2	-3.33 ± 1.1	0 ± 3.6	3.33 ± 2.3	-4	0	
CC(=O)OC/C=C(\C)CCC=C(C)C [Geranyl acetate]	0.667 ± 7	0	2 ± 7.2	-4	1 ± 1.4	-2.67 ± 7.6	-2 ± 9.2	-0.667 ± 2.3	-2 ± 4.3	-2 ± 5.3	0	-2 ± 5.7	
C=CC(C)(C)O [2-Methyl-3-buten-2-ol]	0.667 ± 1.1	7 ± 11	3.33 ± 4.2	-8	1 ± 1.4	-4.67 ± 5	-4.67 ± 7	2 ± 2	-3.5 ± 7.2	3.33 ± 11	4	-6 ± 2.8	0 ± 4
CC1=CCC2CC1C2(C)C (stereo not drawn) [(+)-α-Pinene]	3.33 ± 3.1	2.5 ± 3	-1.5 ± 6.8	4	2.67 ± 1.1	0 ± 12	-0.5 ± 4.7	0.667 ± 5.8	2 ± 2.8	-4 ± 4	-4	1.33 ± 7	
COc1ccccc1 [Anisole]	2 ± 5.3	1 ± 4.2	1.33 ± 4.2	-2	10.7 ± 5.8	-1.33 ± 8.3	0 ± 6	-2.67 ± 2.3	-2.5 ± 4.1	2.67 ± 4.6	2	-3 ± 1.4	
CC1=CCC(C(C)C)=CC1 [γ-Terpinene]	-0.667 ± 3.1	-1 ± 4.2	3 ± 4.8	6	117 ± 49	-2 ± 5.3	0.5 ± 6	-0.667 ± 6.1	-0.5 ± 1.9	0 ± 6	-6	-4 ± 3.5	

Source: the supplement of paper PMC11577813, “Eurasian spruce bark beetle detects lanierone using a highly expressed specialist odorant receptor, present in several functional sensillum types” (BMC Biology, 2024)
